Source: PubChem
Only some compounds are listed: those with a hit (about 6.5% of all), similar ones and a draw of the others.
Lassa entry inh = qHTS for Inhibitors of binding or entry into cells for Lassa Virus | Lassa virus pseudotype entry inhibition, cell reporter | AID 540256, 2011 | Potency, µM (series often up to 37.9 µM), without a hit: at the top dose activity change, negative = inhibition, most hits filed as inhibitors | 300,000 tested, 1.2% active; calls by dose curve; tested in HEK293 cells; further: potency means the concentration at half of the fitted maximal effect; nearly all actives have a fitted effect of over 50% in size
HCMV antiviral = qHTS Assay for inhibitors of the human cytomegalovirus (HCMV); 410,000 tested, 4.5% active; HFF cells, HCMV-luciferase reporter, 72 h; stronger effect = lower value; activity change, negative = inhibition, % at 57.5 µM; in the data active means activity change below about -60%; inconclusive means no clear call, values can overlap the other calls; inactive means above about -39%
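After 16 h attachment at 37C, HFF cells received test compound and HCMV-luciferase (1 PFU/cell); reporter luminescence read 72 h later, data normalized against buffer-only and known inhibitor Salinomycin.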
FMDV antiviral = High Throughput Screening for Foot and Mouth Disease Virus Antivirals; FMDV antiviral cell-based qHTS; Potency, µM (titrated, usually from 57.9 µM), for the others: at the top dose activity change, negative = inhibition, most hits filed as inhibitors; 410,000 tested, 1.2% active; calls by dose curve; tested in HEK293T cells; further: read-out not given here; potency means the concentration at half of the fitted maximal effect; nearly all actives have a fitted effect of over 45% in size
Marburg entry inh = qHTS for inhibitors of binding or entry into cells for Marburg Virus. Marburg virus pseudotyped entry inhibition, cell reporter. Potency, µM (titrated, usually from 37.8 µM), for inactives: at the top dose activity change, negative = inhibition, hits mostly inhibitors. 300,000 tested, 1.8% active; calls by dose curve; tested in HEK293 cells; further: potency means the concentration at half of the fitted maximal effect
Vaccinia Venus = qHTS for Stage-Specific Inhibitors of Vaccinia Orthopoxvirus: Venus Reporter Primary qHTS; Vaccinia virus Venus reporter expression, fluorescence; Potency, µM (top dose mostly 36.5 µM), for inactives: at the highest dose activity change, negative = inhibition, hits mostly inhibitors; 330,000 tested, 0.46% active; calls by dose curve; tested in A549 cells; further: potency means the concentration at half of the fitted maximal effect; nearly all actives have a fitted effect of over 30% in size
VACV mCherry inh = qHTS for Stage-Specific Inhibitors of Vaccinia Orthopoxvirus: mCherry Reporter Primary qHTS; Vaccinia virus mCherry reporter infection, fluorescence; Potency, µM (highest dose often 36.5 µM), for the others: at the top dose activity change, negative = inhibition, usual class: inhibitors; 310,000 tested, 0.63% active; AID 720579, 2013; calls by dose curve; tested in A549 cells; further: potency means the concentration at half of the fitted maximal effect; nearly all actives have a fitted effect of over 35% in size
Starred values were filed as active, the others as inactive; i = inactive; ? = inconclusive; / = no result given; ! = not confirmed by another sample; [ ] = remark or other dose. On the % scale 0 is the no-effect control and ±100 the full control effect.

SMILES	Lassa entry inh	HCMV antiviral	FMDV antiviral	Marburg entry inh	Vaccinia Venus	VACV mCherry inh
C[C@H]1[C@@H](NS(=O)(=O)Cc2ccccc2)CC[C@@]23CCCN2C(=O)CCC[C@@H]13	/	5	/	/	/	/
O=C(Nc1ccc(N2CCOCC2)cc1)c1cn2ccccc2n1	7.9µM*	15	-77%	?	1%	-20%[1.46 µM]
NC(=O)c1ccsc1NC(=O)CN1C(=O)NC2(CCCCC2)C1=O	/	-105*	-16%	/	/	/
CC1=C(C(=O)Nc2ccc3[nH]ncc3c2)C(c2ccc(F)cc2)NC(=O)N1 (stereo not given)	6%	/	/	/	/	/
COc1ccc(NC(=O)CCCS(=O)(=O)c2nc(-c3ccccc3OC)cc(C(F)(F)F)n2)c(OC)c1	?	14	7%	?	5%	-6%
CC(C(Sc1ccccc1N)c1ccccc1)[N+](=O)[O-] (stereo not given)	/	-67*	?	/	/	/
CCOc1ccc(C(=O)Nc2ccc(C(=O)OCc3cc(=O)n4c(C)csc4n3)cc2)cc1	?	?	-19%	/	-14%	-4%
CCN1C(=O)c2ccccc2Sc2ccc(NC(=O)c3ccc(C)c(F)c3)cc21	?	-39	?	/	-30%	?
CC(C)(C)NC(=O)C(c1ccc(-c2ccccc2)cc1)N(C[C@H]1CC[C@@H]([C@@H]2CC[C@H](CO)O2)O1)C(=O)c1ccc(-c2ccccc2)cc1 (stereo not given in full)	/	/	?	/	?	28µM*
COc1ccc(NC(=O)C2CC2)cc1S(=O)(=O)N1CCOCC1	/	0	-2%	/	/	/
c1ccc(OCc2noc(CN3CCC(C4CCCCC4)C3)n2)cc1 (stereo not given)	/	-61*	-15%	/	/	/
O=C(Nc1cccnc1)c1c(F)c(F)c(F)c(F)c1F	7%	-1	-20%	8%	-29%	-29%
Clc1nnc(N/N=C/c2ccccc2)c2ccccc12	-19%	191	32%	?	/	/
CC(NC(=O)CCCCCNC(=O)N1CCn2c1nc1ccccc12)c1ccccc1 (stereo not given)	/	-73*	-20%	/	/	/
CCN(CC)c1ncnc2c1ncn2Cc1c(Cl)cccc1Cl	?	-2	-17%	?	-15%	-24%
O=C(Nc1ccc(Oc2ccccc2)cc1)c1csc([C@H]2C[C@H](O)[C@@H](CO)O2)n1	/	-97*	7.9µM*	/	-27%	-12%
CC(=O)N1CCc2c(sc3c2c(=O)n(-c2ccccc2)c(=O)n3CC(=O)c2ccc(F)cc2)C1	/	18	-15%	-9%[46.1 µM]	9%	-1%
CC(C)CCNC(=O)C(c1ccc(O)cc1)N(C(=O)C1COc2ccccc2O1)c1cccc(O)c1 (stereo not given)	?	-63*	1%	?	-14%	i
CC1(C(=O)Nc2ccccc2)CCN1C(=O)Cc1ccc(-c2ccccc2)cc1 (stereo not given)	/	-74*	?	/	25%	23%
CSc1ccc(/C=C/C(=O)Nc2ccccc2)cc1	?	-13	-57%	7.1µM*	-12%	0%
COC(=O)c1ccccc1-c1c2ccc(=N)cc-2oc2cc(N)ccc12	7.9µM*	-97*	0%	?	/	167%
COc1ccccc1CNC(=O)CCc1c(C)nn(-c2ccc(N3CCCC3)nn2)c1C	-9%[46.1 µM]	?	-16%	/	-8%	-9%
CCOc1ccc(Oc2ccc(Cl)cc2NC(=O)CCNC(C)=O)cc1	-15%	-66*	-22%	-9%[46.1 µM]	-9%	i
CCOC(=O)c1c(C)oc2ncnc(NCCCN3CCN(c4cc(C)ccc4C)CC3)c12	-5%[46.1 µM]	-2	?	/	-17%	-20%
CC(=O)C1(C)CC2(CC(C)(C)OC2=O)C(=O)O1 (stereo not given)	/	/	-7%	/	/	/
SMILES	Lassa entry inh	HCMV antiviral	FMDV antiviral	Marburg entry inh	Vaccinia Venus	VACV mCherry inh
CSc1nc(N(C)NC(=O)c2ccccc2)c2ccccc2n1	?	-23	-13%	?	?	?
S=C(NCCCN1CCOCC1)Nc1cccc(Cl)c1	13µM*	-19	5%	-1%	-22%	-6%
CCCCOc1ccccc1C(=O)Nc1nonc1-c1ccccc1	3%[46.1 µM]	-99*	-29%	1%[46.1 µM]	-19%	i
CSc1nnc(NC(=O)c2nc(S(=O)(=O)Cc3cccc(C)c3)ncc2Cl)s1	?	-103*	5.6µM*	?	2%	-7%
CCCN(CCC)c1ccc(C2N=C(N)Nc3nc4ccccc4n32)cc1 (stereo not given)	9%[46.1 µM]	?	-5%	-3%[46.1 µM]	-25%	?
CCOc1ccccc1C1CC(=O)Nc2cc3c(cc21)OCCO3 (stereo not given)	?	-99*	18µM*	8.2µM*	/	/
COC(=O)C1=C(C)N(Cc2ccccc2)C(=NCc2ccc3c(c2)OCO3)N[C@H]1c1ccccc1	/	-4	-22%	/	-29%	-13%
O=C(c1ccc(-c2cccc([N+](=O)[O-])c2)o1)N1CCN(c2ccc([N+](=O)[O-])cc2)CC1	-30%	-61*	?	?	-2%	-7%
CN(c1ccc(OCC(=O)N2CCN(C/C=C/c3ccccc3)CC2)cc1)S(=O)(=O)c1cccs1	/	-82*	?	/	/	/
COc1ccc(N(Cc2nc3ccccc3[nH]2)Cc2nnnn2-c2c(C)cccc2C)cc1	/	28	/	/	/	/
COc1ccc(/C=N/NC(=O)c2ccc(N)cc2)cc1Cn1cc([N+](=O)[O-])cn1	?	-5	-17%	7.9µM*	17%	?
Cc1ccccc1OCCn1cc(/C(N)=N/O)c2ccccc21	15%	-14	28µM*	?	?	?
Cc1[nH]n2c(=O)cc(-c3ccc([N+](=O)[O-])cc3)nc2c1-c1ccccc1	?	42	-27%	?	-14%	-16%
Cc1c(C(=O)NCC(C)C)sc2ncnc(NCC3CCCO3)c12 (stereo not given)	/	/	0%	/	-1%	-11%
CC(/C=N/NC(=O)c1ccc(Br)cc1)=C\c1ccccc1	0%	-63*	/	?	-24%	-8%
CC(=O)c1ccc(N2CCN(C(=O)c3nn(Cc4ccccc4)c(=O)c4ccccc34)CC2)cc1	10µM*	5	-4%	?	-8%	-17%
CCc1cc(SC#N)cc(CC)c1NC(=O)CCl	?	-74*	25µM*	-18%	-29%	-25%
C[C@@H]1N[S+](=O)([O-])c2cc(Cl)ccc2O[C@H]1c1ccccc1	2%[46.1 µM]	/	/	/	/	/
O=C(NCCCc1ccccc1)c1ccc(CS(=O)Cc2ccc(Cl)cc2)o1 (stereo not given)	/	-18	-13%	/	/	/
CCOc1ccc(C(c2c(NC(=O)c3ccccc3)sc(C)c2C)N2CCN(C)CC2)cc1 (stereo not given)	?	-2	-1%	?	?	-12%
COC(=O)c1cc2n(n1)CCN(Cc1ccccc1F)C2=O	1%	-10	5%	-27%	-12%	-16%
CC(C)CC(N)c1csc(NC(=O)NCCc2ccccc2)n1 (stereo not given)	/	-23	-19%	/	-13%	19%
